Consider two compounds from PubChem BioAssay AID1159580 (chemical genetic matrix, 2015).

A short description of the test: chemical genetic growth profiling, strain panel (AID 1159580).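 Also: tested at 20 µM; growth read once vehicle control cultures reached saturation at 30 °C; 1 = growth at the plate median or of vehicle wells; lower values mean less growth of the strain.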 Particulars: S. cerevisiae deletion strains, growth OD.
Setting [1] is: locus YHR030C, strain SLT2, stronger effect = lower value.
[2] abbreviates: locus YHR079C, strain IRE1, stronger effect = lower value.
[3] abbreviates: locus YJL095W, strain BCK1, stronger effect = lower value.
Setting [4] is: locus YJR066W, strain TOR1, stronger effect = lower value.
The mark [5] stands for this setting: locus YLR113W, strain HOG1, stronger effect = lower value.
Where [6] appears, read: locus YNL183C, strain NPR1, stronger effect = lower value.
Setting [7] is: locus YOR231W, strain MKK1, stronger effect = lower value.
Setting [8] is: locus YPL256C, strain CLN2, stronger effect = lower value.

The structures appear in SMILES notation. Hit rate of the full screen: of about 5,500 compounds, about 2,000 (36%) were called active. Roughly 18% stayed inconclusive and do not appear here. The list shows a part of the results. Values without a mark were called inactive. Rule as the data show it: active = normalized growth mostly below about 0.91 (no sharp cut-off); inconclusive = no clear call, values can overlap the other calls; inactive = mostly above about 0.92.

Take `CCc1oc2ccccc2c1C(=O)c1cc(Br)c(O)c(Br)c1`: the normalized growth by setting is: under setting [1], 0.0985 (active); under setting [2], 0.111 (active); under setting [3], 0.101 (active); under setting [4], 0.00147 (active); under setting [5], 0.124 (active); under setting [6], 0.06 (active). Besides, the normalized growth under setting [7] was 0.105 (active) and the normalized growth under setting [8] is 0.13 (active).

As to `O=C(O)c1ccccc1-c1c2cc(I)c(=O)c(I)c-2oc2c(I)c(O)c(I)cc12`, the normalized growth is 0.991 under setting [1]; 1 under setting [2]; 0.992 under setting [3]; 0.903 under setting [4]; 0.942 under setting [5]; 0.93 under setting [6]. The normalized growth by setting is: under setting [7], 1.02; under setting [8], 1.01.
